Source: PubChem BioAssay
Rows were chosen to be rich in hits. Some 3% of all compounds tested hit in one or more screens of this group.
SENP8 block-1 = SENP8 protease inhibition. Q96LD8. purified SENP8, Z-RLRGG-aminoluciferin cleavage, luminescence. inhibition, % at 10 µM. 330,000 tested, 1.2% active; in the data active = inhibition above about 50%
PPC-1+TRAIL kill = compounds killing PPC-1 cancer cells with TRAIL present (potentiator screen, no TRAIL-free arm) | PPC-1 cells + TRAIL, ATPLite viability luminescence | cell killing (% activity), % at 4 µM or 5 µM | 220,000 tested, 0.41% active | AID 1443;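 active = cell killing above 50% in the first pass at 4 µM, then a duplicate retest at 5 µM averaging 50% or more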
SENP6 block = inhibitors of human SENP6 protease | Q9GZR1 | Recombinant SENP6 catalytic domain, aminoluciferin luminescence | inhibition, % at 10 µM | 330,000 tested, 1.8% active | AID 2599;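 active = inhibition above about 50% at the single tested dose, limit read from the data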
Target sequence (Q9GZR1 628-1112 limits assumed): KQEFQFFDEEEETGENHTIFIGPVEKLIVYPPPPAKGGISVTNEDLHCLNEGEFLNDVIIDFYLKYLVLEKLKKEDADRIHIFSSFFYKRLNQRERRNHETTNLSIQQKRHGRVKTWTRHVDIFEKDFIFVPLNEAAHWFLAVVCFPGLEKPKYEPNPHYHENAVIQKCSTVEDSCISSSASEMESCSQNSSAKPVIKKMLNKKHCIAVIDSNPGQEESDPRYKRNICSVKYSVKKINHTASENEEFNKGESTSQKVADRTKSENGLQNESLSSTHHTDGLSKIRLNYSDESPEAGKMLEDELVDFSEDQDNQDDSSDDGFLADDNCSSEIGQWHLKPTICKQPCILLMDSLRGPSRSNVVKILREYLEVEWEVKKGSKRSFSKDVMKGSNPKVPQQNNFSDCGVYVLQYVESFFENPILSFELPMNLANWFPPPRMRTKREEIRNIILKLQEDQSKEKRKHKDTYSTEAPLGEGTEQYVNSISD
SENP7 block = blocks the human protease SENP7; Q9BQF6; 330,000 tested, 1.5% active; recombinant SENP7, Z-RLRGG-aminoluciferin luminescence, 40 min; inhibition, % at 5 µM;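 active = inhibition above about 50% at the single test dose, limit read from the data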
SENP8 block-2 = inhibitors of human SENP8 protease | Q96LD8 | recombinant SENP8, Nedd8 substrate fluorescence | inhibition, % at 20 µM | 360,000 tested, 0.64% active | AID 602440; in the data active = inhibition mostly above about 40%, no sharp cut-off; inactive = mostly below about 27%
C8 TRAIL sens = sensitizes caspase-8 expressing cells to TRAIL; NB7+C8 cells + TRAIL, ATPlite viability luminescence; inhibition (viability loss, TRAIL sensitization), % at 10 µM; 360,000 tested, 1% active;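 active = compounds causing at least 50% loss of cell viability in the single-dose screen, relative to plate controls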
A number is an active result; - = inactive; . = no result given.

SMILES	SENP8 block-1	PPC-1+TRAIL kill	SENP6 block	SENP7 block	SENP8 block-2	C8 TRAIL sens
CCOC(=O)N1CCC(Nc2c(-c3ccc(C)c(C)c3)c(=O)c2=O)CC1	-	-	-	-	47	58
COc1cc(/C=C2\C(=O)N(c3ccc(NC(C)=O)cc3)N=C2c2ccccc2)ccc1O	-	-	-	-	-	-
COc1ccc(-[n+]2c(C)cc(/C=C3\Sc4ccccc4N3C)cc2C)cc1	-	-	-	-	43	-
Cc1ccc(S(=O)(=O)Nc2ccccc2CNC2CCCCC2)cc1	-	-	-	-	-	-
COc1cc(/C=N/NC(=O)c2nnn(-c3nonc3N)c2C)ccc1OCc1ccc(Cl)cc1	.	.	.	.	-	56
CCOc1ccc(-c2noc(-c3cccnc3)n2)cc1OC	-	-	-	-	-	-
O=c1[nH]c(/C=C\c2cccc(F)c2)nc(O)c1[N+](=O)[O-]	-	.	-	-	-	-
O=[N+]([O-])c1cccc(/C=N\N=C2c3ccccc3-c3ccccc32)c1O	-	-	-	-	-	-
COc1ccc2nc3cc(Cl)ccc3c(Nc3cc(CN4CCCC4)c(O)c(CN4CCCC4)c3)c2n1	-	.	-	-	-	79
COc1ccc(Cc2c(-c3ccc(OC)c(OC)c3)nc3cc(C)c(Br)c(C)n23)c(C)c1	.	.	.	.	-	-
Cc1cccc(C)c1NC(=O)C(c1ccc(C#N)cc1)n1c(=O)c(-c2ccco2)nc2ccccc21 (centres undefined)	.	.	.	.	-	-
Cn1ccnc1SCC(=O)c1ccc(Cl)cc1	-	-	-	-	-	-
CC(=O)Nc1cccc(OCCCNS(=O)(=O)c2ccc(C#N)cc2)c1	-	.	-	-	-	-
Nc1ccc(-n2ccnc2)cc1	-	-	-	-	-	-
O=[N+]([O-])c1cc(Cl)ccc1-c1nc(-c2ccncc2)no1	-	-	-	-	-	-
O=S(=O)(O)c1ccc(SCc2ccccc2)nc1	-	.	-	-	-	-
COc1ccc(CCNC(=O)C(=O)NCC2OCCN2S(=O)(=O)c2cc(F)ccc2F)cc1OC (centres undefined)	-	.	-	-	-	-
CC(=O)Nc1ccc(/C=C2\Sc3ccccc3C2=O)cc1	-	-	67.1	82.9	-	-
CCN(CC)CCn1c2c(c(SCC(=O)Nc3cc(OC)cc(OC)c3)nc1=O)CCC2	-	.	-	-	-	-
Cc1cc(C(=O)Cn2nc(C(=O)O)c3ccccc3c2=O)c(C)n1-c1ccc(F)cc1	-	57.1	-	-	-	-
COc1ccc2nc(NC(=O)CSc3n[nH]c(N)n3)sc2c1	-	.	-	-	-	-
CC(C)(C)OC(=O)NCc1ccc(NC(=O)c2nc[nH]c2C(=O)NCCCCNC(=O)c2[nH]cnc2C(=O)Nc2ccc(CNC(=O)OC(C)(C)C)cc2)cc1	-	.	-	-	-	84.3
COc1ccc(-c2nc(-c3ccncc3)no2)cc1	.	.	.	.	-	-
Cc1ccc(S(=O)(=O)n2ccc3c(OCCOCCSCC(NC(=O)OC(C)(C)C)C(=O)O)cccc32)cc1 (centres undefined)	-	.	-	-	-	-
c1ccc(C2Nc3cccc4cccc(c34)N2)cc1	-	.	-	-	-	-
SMILES	SENP8 block-1	PPC-1+TRAIL kill	SENP6 block	SENP7 block	SENP8 block-2	C8 TRAIL sens
Cc1cc(C(F)(F)F)n2[nH]c(=O)c(N=Nc3ccccc3)c2n1	-	.	-	-	-	-
Cc1ccc2cc(/C=N/Nc3nc4ccccc4[nH]3)c(Cl)nc2c1	.	-	.	.	-	87.4
Cc1cccc(N2CCN(C(=S)Nc3ccc4nc(N5CCN(C)CC5)cc(C)c4c3)CC2C)c1 (centres undefined)	-	-	-	-	-	67
CCOC(=O)c1c(C)nc(C)c2c(=O)oc3ccccc3c12	-	-	-	-	-	-
O=C(CCCCCNC(=O)c1ccccc1)N=Nc1c(O)[nH]c2c(Br)cc(Br)cc12	-	-	-	-	.	.
O=C(O)CCc1ccc(-c2ccc(Br)cc2)o1	-	-	-	-	-	-
COc1cc(C(c2c(C)[nH][nH]c2=O)c2c(C)[nH][nH]c2=O)ccc1OC(=O)c1cccc([N+](=O)[O-])c1	-	-	-	-	42.3	-
Cc1cc(C)nc(NC(=O)/C=C/c2ccccc2Cl)c1	-	-	83	81	-	-
O=C(N/N=C/c1cccc(O)c1)c1ccc2c(c1)OCCO2	-	.	-	-	-	88.9
Cc1nc(-c2ccc(NC(=O)CC(C)C)cc2)cs1	-	-	-	-	-	53
O=C(CCl)N(O)c1ccc(C=Cc2ccccc2)cc1	.	.	.	.	-	51
CC(=O)c1ccc(NC(=O)CSc2nnc(-c3ccco3)c(-c3ccco3)n2)cc1	-	-	-	-	45	-
COc1cccc(/C=C2\CCC(C3CCCC3)C2=O)c1OC (centres undefined)	-	.	-	-	-	49.4
CC1CC(O)C(C)CN1 (centres undefined)	.	-	.	.	-	-
Clc1ccc(Cn2ncc3c(N4CCCCC4)ncnc32)cc1	-	-	-	-	-	-
Cc1ccnc(NC(=O)/C=C/c2ccccc2[N+](=O)[O-])c1	69	-	-	78	.	.
CCn1c(=O)n(CC)c2cc(N3CCCC3)c(NC(=O)c3c(F)cccc3F)cc21	-	.	-	-	-	-
CC1C(c2ccccc2)N(C)C(c2ccccc2)C(C)C1(O)C#Cc1ccccc1 (centres undefined)	-	-	-	-	-	-
NC(=O)c1oc2ccccc2c1NC(=O)c1ccc(F)cc1	-	-	-	-	-	-
COc1ccccc1C1CC(c2ccccc2)=NN1C(=S)Nc1ccccc1 (centres undefined)	-	-	-	-	-	-
Cc1coc2c1C(=O)C(=O)c1c-2ccc2c(C)cccc12	-	-	-	-	-	54
Cc1onc(C(=O)N2CCC(Cc3ccccc3)CC2)c1[N+](=O)[O-]	-	.	-	-	-	92.5
O/N=C/c1ccc(OCc2ccccc2F)c(Cl)c1	80.2	-	92.0	75.2	-	-
CCCCOC(=O)c1ccc(NC(=O)C(=O)NCc2ccco2)cc1	-	-	-	-	-	-
S=C(Nc1cccc(Cl)c1)Nc1cccc2cnccc12	.	-	.	.	-	-
SMILES	SENP8 block-1	PPC-1+TRAIL kill	SENP6 block	SENP7 block	SENP8 block-2	C8 TRAIL sens
CCCC(=O)N1CCCC(C(=O)c2cccc(OC(C)C)c2)C1 (centres undefined)	.	.	.	.	-	-
C[C@]12C=CC(=O)C=C1CC[C@@H]1C2=CC[C@]2(C)[C@@H](C(=O)CN3CCN(c4cc(N5CCCC5)nc(N5CCCC5)n4)CC3)CC[C@@H]12	76	.	64	-	-	-
Cc1ccc(NC(=O)c2sc3nc(CCl)[nH]c(=O)c3c2C)c(C)c1	.	-	.	.	-	54.5
CC1=NN(c2ccccc2)C(=O)/C1=C/c1ccc(Cl)cc1	-	.	-	-	41	-
O=C(Nc1nc2ccccc2c2nc3ccccc3n12)c1ccc(F)cc1	-	-	-	-	.	.
COc1ccc2c(c1)C(=NN)c1cc(OC)ccc1-2	-	-	-	-	-	-
